Results from PubChem BioAssay AID1220 (Sanford-Burnham Center for Chemical Genomics, 2008).
Among all 190,000 compounds or so, about 1,300 (0.68%) were called active. Rule as the data show it: active = inhibition above about 50%; inactive = the rest. The entries come from a sample that favours actives as a whole.

The compounds below were run against Mannose-6-phosphate isomerase (Homo sapiens) (UniProt P34949) (assay: human PMI inhibitors, high substrate, primary screen, biochemical, fluorescence intensity, high mannose 6-phosphate (AID 1220)). Settings: recombinant PMI enzyme, coupled fluorescence intensity; at 20 µM; hits give high values.
Chain of Mannose-6-phosphate isomerase (Homo sapiens) (P34949 whole entry, looked up): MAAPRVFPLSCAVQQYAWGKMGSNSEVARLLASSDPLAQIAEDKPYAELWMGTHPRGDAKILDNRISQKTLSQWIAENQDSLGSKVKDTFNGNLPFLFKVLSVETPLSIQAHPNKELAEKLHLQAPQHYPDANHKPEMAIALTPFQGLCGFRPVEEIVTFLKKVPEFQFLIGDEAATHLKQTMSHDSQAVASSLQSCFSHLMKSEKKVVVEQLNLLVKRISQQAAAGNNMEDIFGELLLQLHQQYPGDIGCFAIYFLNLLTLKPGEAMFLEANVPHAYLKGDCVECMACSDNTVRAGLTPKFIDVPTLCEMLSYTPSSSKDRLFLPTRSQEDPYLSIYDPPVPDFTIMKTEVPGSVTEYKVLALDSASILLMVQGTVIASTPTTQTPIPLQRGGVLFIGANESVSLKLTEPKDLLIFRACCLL

Row | SMILES | inhibition
1 | Cc1cccc(/N=C/c2c(O)ccc3oc4c(c23)CCCC4)n1 | 13.6% (inactive)
2 | Cc1cc2nccc(-c3ccccn3)n2n1 | -0.9% (inactive)
3 | N#CC1(C#N)CC(C=O)=C(N)C1(C#N)CC(=O)C12CC3CC(CC(C3)C1)C2 (stereo unspecified) | 32.5% (inactive)
4 | CNC(=O)NC(=O)C(C)OC(=O)CCCSc1nc2ccccc2s1 (stereo unspecified) | 4.7% (inactive)
5 | Cc1nn2cnc3sc4c(c3c2nc1=O)CCCC4 | 1.4% (inactive)
6 | COc1ccc2c(c1)CC/C(=C\C=C\c1ccccc1)C2=O | 52.8% (active)
7 | O=C1CN(C(=O)COC(=O)c2cccc(OCc3ccccc3)c2)c2ccccc2N1 | 20.2% (inactive)
8 | N#CCSc1nnc(C2CCCCC2)n1-c1ccccc1 | 11.9% (inactive)
9 | CCOC(=O)c1c(C)[nH]c(C)c1-c1ccccc1OC | 1.6% (inactive)
10 | CCCSc1cc(NCCOC(C)=O)c([N+](=O)[O-])c2nonc12 | 57.6% (active)
11 | N#CC(C#N)=C1c2cc(S(N)(=O)=O)ccc2-c2ccc(S(N)(=O)=O)cc21 | 57.5% (active)
12 | Cc1c(Cl)c([N+](=O)[O-])nn1CC(=O)Nc1ccc2c(c1)OCO2 | -4.5% (inactive)
13 | Cc1ccc(OS(=O)Nc2cccc3nccnc23)cc1 (stereo unspecified) | 5.5% (inactive)
14 | CN1C(=O)NC(c2ccccc2)C2=C1CN(c1ccc3ccccc3c1)C2=O (stereo unspecified) | 9.4% (inactive)
15 | Cc1nnc(SCC(=O)N2CCN(S(=O)(=O)c3ccccc3)CC2)n1Cc1ccccc1 | 57.8% (active)
16 | Cc1ccc(/C=C/C2=NN(C)C(=O)CC2)cc1 | -3.3% (inactive)
17 | CCNc1nc(NC(C)C)nc(N(n2cnnc2)S(=O)(=O)c2ccc(C)cc2)n1 | 5.3% (inactive)
18 | CCN(CC)S(=O)(=O)c1cccc(C(=O)N/N=C/c2ccccc2OCC(=O)O)c1 | 2.8% (inactive)
19 | COc1ccccc1NC(=O)/C(C#N)=C/c1cc([N+](=O)[O-])ccc1N1CCCC1 | -6.4% (inactive)
20 | CCOc1cccc(C2c3c(oc4cc(C)c(C)cc4c3=O)C(=O)N2CCCN(C)C)c1 (stereo unspecified) | -0.5% (inactive)
21 | COCCCNCC1C(Oc2ccc(Cl)cc2)C(=O)N1c1ccccc1C (stereo unspecified) | -5.6% (inactive)
22 | O=C(NC1CCCCC1)NC1CC2CCC(C1)N2C(=O)NCc1ccccc1 (stereo unspecified) | -7.9% (inactive)

Row | SMILES | inhibition
23 | O=[N+]([O-])c1cc(C=Nc2ccc3ccccc3c2)ccc1Br | 51.5% (active)
24 | CC1(C)CC(=O)CC(C2(O)C(=O)N(Cc3ccccc3)c3ccccc32)O1 (stereo unspecified) | 0.6% (inactive)
25 | CC(C)(C)c1cc2cccnc2n1Cc1cccc(Cl)c1 | 1.9% (inactive)
26 | Cn1c(=O)c2c(nc(SCC(=O)Nc3ccccc3)n2C)n(C)c1=O | 6.1% (inactive)
27 | O=C(c1ccccc1F)N1CCN(c2ccc([N+](=O)[O-])c3ncccc23)CC1 | 38.3% (inactive)
28 | CCN1CCc2c(C#N)c(N3CCOCC3)nc(NCCO)c2C1 | 57.2% (active)
29 | O=CN1CCN(C(C(=O)NC2CCCC2)c2cc3c(cc2[N+](=O)[O-])OCO3)CC1 (stereo unspecified) | 31.4% (inactive)
30 | Cc1cc(C)cc(OCC(=O)OCCN2C(=O)c3ccccc3C2=O)c1 | 11.5% (inactive)
31 | COc1ccc(NC(=O)CSc2nc(N)c3cc4c(nc3n2)CCCC4)c(OC)c1 | -6.7% (inactive)
32 | Cc1ccc(C)c(N2CCN(C(=S)Nc3ccc4nc(N5CCN(C)CC5)cc(C)c4c3)CC2)c1 | 24.4% (inactive)
33 | Cc1cccc(CCN(CC(=O)NC2CCCCC2)C(=O)c2csnn2)c1 | -6% (inactive)
34 | CCc1ccc(C(=O)NN(C(=O)c2ccc(CC)cc2)C(C)(C)C)cc1 | 14.2% (inactive)
35 | Cc1ccc(-c2ccc(/C=N/N3C(=O)C4C5C=CC(CC5)C4C3=O)o2)c([N+](=O)[O-])c1 (stereo unspecified) | 33.2% (inactive)
36 | O=c1[nH]c(SCC2CCCCO2)nc2ccccc12 (stereo unspecified) | -2.3% (inactive)
37 | CC(C)CNC(=O)COC(=O)c1cc(S(=O)(=O)N(C)C)ccc1N1CCCC1 | 4.7% (inactive)
38 | Nc1ccc2c(c1)C/C(=C/c1ccco1)C2=O | -39.6% (inactive)
39 | O=c1c(-c2nnc(SCc3ccc(Cl)cc3Cl)o2)cccn1Cc1ccccc1 | 7.2% (inactive)
40 | CCN(C(=O)CSc1nnc(-c2c[nH]c3ccccc23)o1)C1CCS(=O)(=O)C1 (stereo unspecified) | 4.2% (inactive)
41 | O=S(=O)(Cc1ccc(Cl)cc1)NCC1CCCO1 (stereo unspecified) | 14.9% (inactive)
42 | CC(C)(C)NC(=O)COC(=O)Cc1ccc(Cl)cc1 | -0.9% (inactive)
43 | C=CCc1cccc(/C=N/NC(=O)CNc2ccccc2)c1O | -4.5% (inactive)
44 | CC(=O)c1ccc(N2CCN(C(=O)c3ccc(Br)cc3)CC2)c(F)c1 | 55.1% (active)

Row | SMILES | inhibition
45 | Cc1nnc(N/N=C/c2ccccc2O)n1N | 52.5% (active)
46 | CC1=C(C)/C(=N/OC(=O)c2cccc([N+](=O)[O-])c2)C=CC1=O | 13.4% (inactive)
47 | COC(=O)c1cccc(NC(=O)c2cccs2)c1C | 10.7% (inactive)
48 | CC1SCCN1S(=O)(=O)c1ccc2ccccc2c1 (stereo unspecified) | 7.8% (inactive)
49 | Cc1cc2c(C)cc(=O)oc2c2c1NCCC2 | 12.6% (inactive)
50 | COc1cc(OC)cc(C(=O)OCC(=O)Nc2ccc(N3CCCCC3)cc2)c1 | -11.3% (inactive)
51 | CCOC(=O)c1ccc(NC(=O)c2n[nH]c(=O)c3ccccc23)cc1 | -0.1% (inactive)
52 | COc1ccc2nc(NC(=O)c3ccc(-c4cccc([N+](=O)[O-])c4)o3)sc2c1 | -5.7% (inactive)
53 | CCOC(=O)c1c(-c2ccccc2)csc1NC(=S)NC | 14.4% (inactive)
54 | CCOC(=O)c1cc(-c2ccc(C)cc2)n(CCC(=O)NCCN(C)C)c1C | 5.6% (inactive)
55 | Cc1cc(C)cc(NC(=S)Nc2ccc3cn[nH]c3c2)c1 | 21.3% (inactive)
56 | COc1cc([C@@H]2C[C@H]3CN(c4ccccc4)C(=O)[C@]34CCCN24)cc(OC)c1OC | 3.7% (inactive)
57 | Oc1ccc2ccccc2c1/C=N/c1nccs1 | 62% (active)
58 | CC1CCC/C(=C\Nc2ccc(C(=O)O)cc2)C1=O (stereo unspecified) | 25.7% (inactive)
59 | O=[N+]([O-])c1cccnc1NCc1cccs1 | 3.1% (inactive)
60 | CCCC(=O)Nc1nnc(C2CCCO2)s1 (stereo unspecified) | 17.6% (inactive)
61 | NC(=O)C1=C[C@H](c2ccc(C(F)(F)F)cc2)C[C@H](OCCCCO)O1 | 53.7% (active)
62 | COc1cccc(CN2CCNC(=O)C2CC(=O)NCCn2ccc3ccccc32)c1OC (stereo unspecified) | 51.1% (active)
63 | CCN(C(=O)CN1CCN(c2ccccc2)CC1)c1c(N)n(Cc2ccccc2)c(=O)[nH]c1=O | 7.8% (inactive)
64 | CSc1nc2sc3c(c2c(=O)n1C1CCCCC1)CCN(C)C3 | 10.7% (inactive)
65 | Cc1ccn2cc(C(=O)Nc3nnc(C)s3)nc2c1 | 51.4% (active)
66 | COc1cccc(/C=N\NC(=O)C2C(=O)NCC2c2ccccc2)c1O (stereo unspecified) | -17% (inactive)
